# In ChEMBL document CHEMBL3988442, “University of Dundee, Small-Polar-MMV Screening Library” (2021):
# Target: T1, Methionyl-tRNA synthetase, putative (Leishmania donovani (strain BPK282A1)) (UniProt E9BF75)
# T1 sequence (whole entry): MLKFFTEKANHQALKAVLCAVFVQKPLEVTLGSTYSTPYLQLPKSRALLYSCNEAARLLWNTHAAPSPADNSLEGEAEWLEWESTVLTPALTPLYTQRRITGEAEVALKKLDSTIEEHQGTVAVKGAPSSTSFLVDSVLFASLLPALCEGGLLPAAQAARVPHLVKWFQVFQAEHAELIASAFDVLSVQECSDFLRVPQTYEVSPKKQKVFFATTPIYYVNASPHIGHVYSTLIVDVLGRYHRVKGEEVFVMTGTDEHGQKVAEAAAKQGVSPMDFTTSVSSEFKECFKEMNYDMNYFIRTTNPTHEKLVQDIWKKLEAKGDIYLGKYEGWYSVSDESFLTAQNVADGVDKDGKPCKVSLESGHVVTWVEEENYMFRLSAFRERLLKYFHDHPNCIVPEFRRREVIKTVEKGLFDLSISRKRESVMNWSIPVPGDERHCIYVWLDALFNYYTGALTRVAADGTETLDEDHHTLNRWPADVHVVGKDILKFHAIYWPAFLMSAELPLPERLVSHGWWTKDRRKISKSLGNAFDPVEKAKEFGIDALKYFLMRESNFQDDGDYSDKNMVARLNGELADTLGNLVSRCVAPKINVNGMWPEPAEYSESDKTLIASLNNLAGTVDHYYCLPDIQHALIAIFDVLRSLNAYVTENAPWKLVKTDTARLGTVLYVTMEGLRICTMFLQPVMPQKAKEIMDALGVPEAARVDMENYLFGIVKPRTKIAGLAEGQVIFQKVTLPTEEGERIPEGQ
# Experiment: Leishmania donovani Methionine tRNA synthetase (LdMetRS):v7. Dose response assay
# Type: functional
# Parameters: conc 80 nM, time 150 minutes
structure (smiles),measurement,setting,value
O=C(NCC1CCCCC1)c1cc(=O)c2cc(F)cc(O)c2o1,PXC50,MAX_EFFECT 5.56621881,< 4
same,PXC50,MAX_EFFECT 11.64274322,< 4
COC(=O)c1sc2nc(C)nc(N(C)Cc3cccnc3)c2c1C,PXC50,MAX_EFFECT 13.66120219,< 4
same,PXC50,MAX_EFFECT 13.90374332,< 4
Cc1nc(NC(Cc2ccccc2)C(=O)O)c2c3c(sc2n1)CCCC3 (stereo not given),PXC50,MAX_EFFECT 23.07692308,< 4
same,PXC50,MAX_EFFECT 25.24509804,< 4
CS(=O)(=O)N1CCN(c2ccc3ccc(C(=O)NCCn4cccn4)cn23)CC1,PXC50,"BOTTOM 1.569537618, HILLSLOPE 2.334941078, MAX_EFFECT 65.07177033, TOP 65.29640188",4.95
same,PXC50,"BOTTOM 7.030389685, HILLSLOPE 2.531896239, MAX_EFFECT 68.73857404, TOP 69.44063033",4.79
CN(CCO)c1nc(-c2cccs2)nc2sc3c(c12)CCCC3,PXC50,MAX_EFFECT 31.46666667,< 4
same,PXC50,MAX_EFFECT 36.50793651,< 4
Cc1nc(NCCC(=O)NC(C)C)c2c3c(sc2n1)CCC3,PXC50,MAX_EFFECT -1.058201058,< 4
same,PXC50,MAX_EFFECT -2.133333333,< 4
Cc1nc(N2CCC(O)CC2)c2c(-c3cccs3)csc2n1,PXC50,MAX_EFFECT 8.905852417,< 4
same,PXC50,MAX_EFFECT 9.319899244,< 4
CC(C)C[C@H](N)COc1ccccc1-c1ccccn1,PXC50,MAX_EFFECT 10.44776119,< 4
same,PXC50,MAX_EFFECT 11.38716356,< 4
Cc1nc(NCc2ccccn2)c2cc(C)sc2n1,PXC50,MAX_EFFECT 3.015075377,< 4
same,PXC50,MAX_EFFECT 6.633906634,< 4
OCc1ccncc1NCc1cnc(-c2ccccn2)s1,PXC50,MAX_EFFECT 2.34741784,< 4
same,PXC50,MAX_EFFECT 7.222222222,< 4
CCN(CC)C(=O)CN(C)c1nc(C)nc2sc(-c3ccccc3)cc12,PXC50,MAX_EFFECT 23.46666667,< 4
same,PXC50,MAX_EFFECT 30.15873016,< 4
Cc1nc2c(-c3nc(-c4ccccc4N)n[nH]3)cccn2c1C,PXC50,MAX_EFFECT 15.34883721,< 4
same,PXC50,MAX_EFFECT 20.27972028,< 4
Cc1sc2nc(CN3CCCC3)nc(NC3CCCC3)c2c1C,PXC50,MAX_EFFECT 34.69387755,< 4
same,PXC50,MAX_EFFECT 40.15151515,< 4
FC(F)(F)c1nc(N2CCCC2)nc2c1CCCCC2,PXC50,MAX_EFFECT 2.290076336,< 4
same,PXC50,MAX_EFFECT 5.793450882,< 4
Cc1nc(N2CCC(NS(C)(=O)=O)CC2)c2c(-c3cccs3)csc2n1,PXC50,MAX_EFFECT 36.61616162,< 4
same,PXC50,MAX_EFFECT 37.24489796,< 4
Nc1cc(C(=O)O)c(Cl)cc1Cl,PXC50,MAX_EFFECT 6.695464363,< 3
same,PXC50,MAX_EFFECT 9.69581749,< 3
Cc1sc2nc(-c3cccs3)nc(NCCN3CCOCC3)c2c1C,PXC50,MAX_EFFECT 8.542713568,< 4
same,PXC50,MAX_EFFECT 8.5995086,< 4
Cc1sc2nc(CCN)nc(N(CCN(C)C)CC3CCCO3)c2c1C (stereo not given),PXC50,MAX_EFFECT 8.838383838,< 4
same,PXC50,MAX_EFFECT 10.20408163,< 4
Cc1nc(N(C)C)c2c3c(sc2n1)CCCC3,PXC50,MAX_EFFECT 4.166666667,< 4
same,PXC50,MAX_EFFECT 4.385964912,< 4
Nc1noc2ccc(-c3cnc4ccc(NC5CCOCC5)nn34)cc12,PXC50,MAX_EFFECT 17.30279898,< 4
same,PXC50,MAX_EFFECT 20.1754386,< 4
CS(=O)(=O)N1CCN(c2ccc3c(F)cc(C(=O)NC4CCCC4)cn23)CC1,PXC50,MAX_EFFECT 12.5,< 4
same,PXC50,MAX_EFFECT 15.35087719,< 4
N#Cc1cccc(Nc2nccc(N3CCC(NS(=O)(=O)c4cccc(C#N)c4)CC3)n2)c1,PXC50,MAX_EFFECT 35.34883721,< 4
same,PXC50,MAX_EFFECT 46.85314685,< 4
CS(=O)(=O)N1CCN(c2ccc3ccc(C(=O)NCCN4CCOCC4)cn23)CC1,PXC50,"BOTTOM 1.032447983, HILLSLOPE 3.01577023, MAX_EFFECT 61.72248804, TOP 62.04525005",4.88
same,PXC50,"BOTTOM -0.949038422, HILLSLOPE 2.220287811, MAX_EFFECT 68.73857404, TOP 70.86130279",4.83
FC(F)(F)c1nc(N2CCOCC2)nc2c1CCCCC2,PXC50,MAX_EFFECT 7.808564232,< 4
same,PXC50,MAX_EFFECT 8.396946565,< 4
Cc1nc(N2CCN(c3ncccn3)CC2)c2c3c(sc2n1)CCCC3,PXC50,MAX_EFFECT 19.78609626,< 4
same,PXC50,MAX_EFFECT 20.21857923,< 4
Nc1noc2ccc(-c3cnc4ccc(N5CCOCC5)nn34)cc12,PXC50,MAX_EFFECT 12.21374046,< 4
same,PXC50,MAX_EFFECT 20.61403509,< 4
CN(C)C(=O)N1CCN(c2ccc3ccc(C(=O)NC4CC4)cn23)CC1,PXC50,"BOTTOM 3.433705082, HILLSLOPE 1.394575879, MAX_EFFECT 54.57943925, TOP 100.0",4.05
same,PXC50,MAX_EFFECT 48.07256236,< 4
Nc1noc2ccc(-c3cnc4ccc(NCCn5cccn5)nn34)cc12,PXC50,MAX_EFFECT 13.59649123,< 4
same,PXC50,MAX_EFFECT 13.74045802,< 4
CC1CCc2c(Cl)cc(Cl)c(O)c2N1 (stereo not given),PXC50,MAX_EFFECT 23.76425856,< 3
same,PXC50,MAX_EFFECT 24.40604752,< 3
CN(CC1CC1)c1ccc2ccc(C(=O)NC3CCCCC3)cn12,PXC50,"BOTTOM 1.124026448, HILLSLOPE 1.465093934, MAX_EFFECT 59.86394558, TOP 70.1166241",4.49
same,PXC50,"BOTTOM 5.503846383, HILLSLOPE 1.186903167, MAX_EFFECT 58.31775701, TOP 100.0",4.05
